In PubChem BioAssay AID1159580 (chemical genetic matrix, 2015):
Where “and” joins values, the source holds several entries; their conditions need not be identical. Equal entries are not always repeated. In all, about 5,500 compounds went through this assay and about 2,000 (36%) were called active. Another 18% or so got no clear call; they are omitted. Cut-off read from the data, not from the text of the source: active = normalized growth mostly below about 0.91 (no sharp cut-off); inconclusive = no clear call, values can overlap the other calls; inactive = mostly above about 0.92. This is one part of the list.

Experiment: chemical genetic growth profiling, strain panel (AID 1159580);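 note: tested at 20 µM; growth read once vehicle control cultures reached saturation at 30 °C; 1 = growth at the plate median or of vehicle wells; lower values mean less growth of the strain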
Details: S. cerevisiae deletion strains, growth OD

Measured: normalized growth

CC(=O)O[C@H]1CC[C@@]2(C)C(C[C@@H](OC(C)=O)[C@@]3(C)C4=CC(=O)O[C@@H](c5ccoc5)[C@]4(C)CCC23)C1(C)C (stereo partly drawn)
inactive: locus YAL021C, strain ccr4, hits give low values 1 | locus YAL026C, strain drs2, hits give low values 1.01 | locus YAL030W, strain snc1, hits give low values 0.999 | locus YBL061C, strain skt5, hits give low values 0.997 | locus YBR009C, strain hhf1, hits give low values 1.02 | locus YBR021W, strain FUR4, hits give low values 0.981 | locus YBR023C, strain chs3, hits give low values 0.996 | locus YBR171W, strain sec66, hits give low values 1 | locus YBR229C, strain ROT2, hits give low values 1.01 | locus YBR231C, strain swc5, hits give low values 1.01 | locus YBR279W, strain paf1, hits give low values 1 | locus YCL011C, strain gbp2, hits give low values 1.01 | locus YCL016C, strain dcc1, hits give low values 1.01 | locus YCL029C, strain bik1, hits give low values 0.989 | locus YCL061C, strain MRC1, hits give low values 0.994 | locus YCL069W, strain vba3, hits give low values 1.02 | locus YCR088W, strain abp1, hits give low values 1 | locus YDL005C, strain med2, hits give low values 1 | locus YDL035C, strain GPR1, hits give low values 1.02 | locus YDL040C, strain nat1, hits give low values 1 | locus YDL074C, strain BRE1, hits give low values 1 | locus YDL101C, strain DUN1, hits give low values 0.999 | locus YDL134C, strain PPH21, hits give low values 1 | locus YDL185W, strain tfp1, hits give low values 1 | locus YDL192W, strain arf1, hits give low values 0.988 | locus YDR001C, strain nth1, hits give low values 1 | locus YDR069C, strain doa4, hits give low values 1.02 | locus YDR101C, strain arx1, hits give low values 1.01 | locus YDR137W, strain rgp1, hits give low values 0.96 | locus YDR150W, strain NUM1, hits give low values 1.01 | locus YDR159W, strain sac3, hits give low values 1 | locus YDR162C, strain NBP2, hits give low values 0.992 | locus YDR195W, strain ref2 1.02 | locus YDR297W, strain sur2, hits give low values 1.02 | locus YDR318W, strain mcm21, hits give low values 0.998 | locus YDR334W, strain swr1, hits give low values 1.01 | locus YDR335W, strain msn5, hits give low values 0.997 | locus YDR388W, hits give low values 1 | locus YDR392W, strain spt3, hits give low values 0.974 | locus YDR502C, strain sam2, hits give low values 0.992 | locus YEL003W, strain gim4, hits give low values 1 | locus YEL037C, strain rad23, hits give low values 1 | locus YEL061C, strain CIN8 (second series), hits give low values 1.01 | locus YEL061C, strain CIN8, hits give low values 1.01 | locus YER015W, strain faa2, hits give low values 0.991 | locus YER016W, strain bim1, hits give low values 0.997 | locus YER110C, hits give low values 0.992 | locus YER111C, strain swi4, hits give low values 1.01 | locus YER155C, strain BEM2 (second series), hits give low values 0.992 | locus YER155C, strain BEM2, hits give low values 1.01 | locus YER167W, strain BCK2, hits give low values 1.01 | locus YFR010W, strain ubp6, hits give low values 1 | locus YGL078C, strain dbp3, hits give low values 0.992 | locus YGL086W, strain mad1, hits give low values 1.01 | locus YGL167C, strain pmr1, hits give low values 1.01 | locus YGL173C, strain kem1, hits give low values 1.01 | locus YGL227W, strain vid30, hits give low values 0.997 | locus YGL240W, strain doc1, hits give low values 1.02 | locus YGL248W, strain PDE1, hits give low values 1 | locus YGL253W, strain hxk2, hits give low values 1 | locus YGR078C, strain PAC10, hits give low values 0.988 | locus YGR135W, strain pre9, hits give low values 0.975 | locus YGR229C, strain SMI1, hits give low values 1 | locus YGR252W, strain gcn5, hits give low values 0.929 | locus YHR013C, strain ard1, hits give low values 0.978 | locus YHR027C, strain rpn1, hits give low values 1.01 | locus YHR030C, strain SLT2, hits give low values 0.955 | locus YHR079C, strain IRE1 (second series), hits give low values 0.993 | locus YHR079C, strain IRE1, hits give low values 0.98 | locus YHR094C, strain hxt1, hits give low values 0.998 | locus YHR129C, strain ARP1, hits give low values 1.01 | locus YHR142W, strain chs7, hits give low values 1 | locus YHR200W, strain rpn10, hits give low values 0.994 | locus YIL066C, strain RNR3, hits give low values 1.02 | locus YIL073C, strain SPO22, hits give low values 1.02 | locus YIL125W, strain kgd1, hits give low values 1.01 | locus YIR030C, strain dcg1, hits give low values 0.991 | locus YJL092W, strain hpr5, hits give low values 0.996 | locus YJL095W, strain BCK1 (second series), hits give low values 0.99 | locus YJL095W, strain BCK1, hits give low values 0.985 and 0.949 | locus YJL115W, strain asf1, hits give low values 0.993 | locus YJL129C, strain trk1, hits give low values 0.99 | locus YJL134W, strain LCB3, hits give low values 1.01 | locus YJL154C, strain vps35, hits give low values 0.994 | locus YJL164C, strain tpk1, hits give low values 1.01 | locus YJL166W, strain qcr8, hits give low values 1.02 | locus YJL168C, strain set2, hits give low values 0.986 | locus YJL187C, strain SWE1 (second series), hits give low values 0.997 | locus YJL187C, strain SWE1, hits give low values 1.01 | locus YJR066W, strain TOR1, hits give low values 0.9 | locus YJR075W, strain HOC1, hits give low values 1.01 | locus YKL068W, hits give low values 0.984 | locus YKL085W, strain MDH1 (second series), hits give low values 1.02 | locus YKL085W, strain MDH1, hits give low values 1.02 | locus YKL160W, strain elf1, hits give low values 1 | locus YKL190W, strain CNB1, hits give low values 1 | locus YKR001C, strain vps1, hits give low values 0.983 | locus YKR026C, strain gcn3, hits give low values 1.01 | locus YKR091W, strain srl3, hits give low values 1 | locus YLL001W, strain dnm1, hits give low values 1.01 | locus YLL026W, hits give low values 0.995 | locus YLL041C, strain sdh2, hits give low values 0.987 | locus YLR027C, strain aat2, hits give low values 1 | locus YLR039C, strain RIC1, hits give low values 0.985 | locus YLR058C, strain SHM2, hits give low values 1.01 | locus YLR102C, strain apc9, hits give low values 0.997 | locus YLR113W, strain HOG1, hits give low values 0.966 | locus YLR221C, strain rsa3, hits give low values 1.02 | locus YLR258W, strain gsy2, hits give low values 0.995 | locus YLR262C, strain YPT6 (second series), hits give low values 0.979 | locus YLR262C, strain YPT6, hits give low values 1.02 | locus YLR268W, strain sec22, hits give low values 1.01 | locus YLR320W, strain mms22, hits give low values 0.999 | locus YLR342W, strain FKS1, hits give low values 1 | locus YLR357W, strain rsc2, hits give low values 1.01 | locus YLR370C, strain arc18, hits give low values 1.02 | locus YLR371W, strain rom2, hits give low values 1 | locus YLR384C, strain iki3, hits give low values 0.987 | locus YLR418C, strain cdc73, hits give low values 0.954 | locus YML016C, strain PPZ1, hits give low values 1.01 | locus YML032C, strain rad52, hits give low values 0.985 | locus YML120C, strain ndi1, hits give low values 1.02 | locus YML124C, strain tub3, hits give low values 0.987 | locus YMR058W, strain fet3, hits give low values 1 | locus YMR078C, strain ctf18, hits give low values 0.981 | locus YMR125W, strain sto1, hits give low values 0.99 | locus YMR129W, hits give low values 1 | locus YMR205C, strain PFK2, hits give low values 1.01 | locus YMR223W, strain ubp8, hits give low values 0.983 | locus YMR231W, strain pep5, hits give low values 0.991 | locus YMR263W, strain SAP30, hits give low values 1.01 | locus YMR307W, strain GAS1, hits give low values 1.03 | locus YNL067W, strain RPL9B, hits give low values 0.997 | locus YNL071W, strain lat1, hits give low values 1.01 | locus YNL153C, strain GIM3, hits give low values 0.999 | locus YNL183C, strain NPR1, hits give low values 0.935 | locus YNL209W, strain ssb2, hits give low values 1.02 | locus YNL233W, strain BNI4, hits give low values 1.02 | locus YNL248C, strain rpa49, hits give low values 1.01 | locus YNL250W, strain rad50, hits give low values 0.995 | locus YNL271C, strain bni1, hits give low values 1 | locus YNL298W, strain CLA4, hits give low values 1.01 | locus YNL307C, strain MCK1, hits give low values 0.995 | locus YNL322C, strain KRE1 (second series), hits give low values 0.987 | locus YNL322C, strain KRE1, hits give low values 1.01 | locus YNR049C, strain mso1, hits give low values 1.01 | locus YNR052C, strain pop2, hits give low values 0.987 | locus YOL006C, strain TOP1, hits give low values 0.965 | locus YOL012C, strain htz1 1.15 | locus YOL147C, strain pex11, hits give low values 1 | locus YOR001W, strain rrp6, hits give low values 1.01 | locus YOR061W, strain CKA2, hits give low values 1.01 | locus YOR069W, strain VPS5, hits give low values 1 | locus YOR070C, strain gyp1, hits give low values 1.01 | locus YOR080W, strain dia2, hits give low values 1 | locus YOR083W, strain WHI5, hits give low values 1 | locus YOR106W, strain vam3, hits give low values 1.03 | locus YOR136W, strain idh2, hits give low values 0.992 | locus YOR144C, strain elg1, hits give low values 0.995 | locus YOR184W, strain ser1, hits give low values 1.01 | locus YOR231W, strain MKK1, hits give low values 0.957 | locus YOR265W, strain rbl2, hits give low values 1.02 | locus YOR270C, strain vph1, hits give low values 0.886 | locus YOR290C, strain snf2, hits give low values 0.998 | locus YOR316C, strain cot1, hits give low values 0.997 | locus YPL051W, strain arl3, hits give low values 0.997 | locus YPL055C, strain LGE1, hits give low values 1.03 | locus YPL078C, strain atp4, hits give low values 1.01 | locus YPL106C, strain sse1, hits give low values 1.02 | locus YPL240C, strain hsp82, hits give low values 0.998 | locus YPL241C, strain CIN2, hits give low values 1 | locus YPL256C, strain CLN2, hits give low values 0.96 | locus YPR119W, strain clb2, hits give low values 0.992 | locus YPR141C, strain kar3, hits give low values 0.99 | locus YPR163C, strain tif3, hits give low values 0.989 | locus YPR167C, strain met16, hits give low values 0.985 | strain wtn01, hits give low values 0.993
active: locus YKL009W, strain mrt4, hits give low values 1.21 [resistant]
